Results as given in PubChem BioAssay (NCATS).
Results filed as inconclusive are left out. The source made the active and inactive calls. Calls come from the whole dose curve.

experiment: Cell Viability - BJ (AID 421); settings: BJ fibroblast viability, qHTS;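 note: cells exposed to compound for 40 hours at 37 °C before readout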
Excerpt: NIH Chemical Genomics Center [NCGC]
NIH Molecular Libraries Screening Centers Network [MLSCN]
National Institutes of Environmental Health Sciences [NIEHS]
National Toxicology Program [NTP]
We have developed a 1536-well cell-based assay for quantitative high throughput screening (qHTS) against a number of cell lines to determine in vitro cytotoxicity of small molecules. This particular assay uses the BJ cell line from ATCC which is derived from normal human foreskin fibroblasts.
NCGC Assay Protocol Summary:
The CellTiter-Glo luminescent cell viability assay (Promega) is a homogeneous method to measure the number of viable cells in culture. The end point readout of this assay is based on quantitation of intracellular ATP, an indicator of metabolic activity, using the luciferase reaction. Luciferase catalyzes the oxidation of beetle Luciferin to oxyluciferin and light in the presence of ATP. The luminescent signal is proportional to amount of ATP present.
Using the CellTiter-Glo luminescent cell viability assay, the amount of cellular ATP was measured in the BJ cell line with complete culture medium following compound treatment for 40 hours. The assay was performed in opaque white Kalypsys 1536-well plates. In the screen, tamoxifen and doxorubicin were used as positive controls. Library compounds were measured for their ability to cause acute toxicity in the cell line, as reflected by a decrease in intracellular ATP levels, in a concentration-dependent manner. Data were normalized to the controls for basal activity (DMSO only) and 100% inhibition (100 uM tamoxifen). AC50 values were determined from concentration-response data modeled with the standard Hill equation.
qHTS protocol fo CellTiter Glo BJ cellular assay
[Step] [Parameter] [Value] [Description]
1. Reagent; 5 uL; 1500 BJ cells/well
2. Time; 5 hr; 37 °C incubation
4. Controls; 23 nL; Tamoxifen 0.34 uM to 100 uM & Doxorubicin 0.02 nM to 100 uM
5. Time; 40 hr; 37 °C incubation
6. Reagent; 5 uL; CellTiter Glo reagent
7. Time; 20 min; Room Temperature
8. Detection; Luminescence; Viewlux plate reader
Keywords: cell viability, cytotoxicity, BJ cell line, luminescence, NTPHTS, NTPHTS_NCGC, NIEHS, EPA, DSSTox, MLSMR, MLSCN, NIH Roadmap, qHTS, NCGC
Potency is the fitted concentration of half-maximal effect.

Structure (SMILES)	Potency
CC(=O)OCC(COC(C)=O)OC(C)=O	> 92 µM (inactive)
CC(=O)NS(=O)(=O)c1ccc(N)cc1	> 92 µM (inactive)
O=C1C(c2[nH]c3ccccc3c2O)=Nc2ccccc21	> 92 µM (inactive)
CCCC(O)C(CC)CO (configuration not stated)	> 92 µM (inactive)
C=CCNC(N)=S	> 92 µM (inactive)
CCCCOC(=O)c1ccc(N)cc1	> 92 µM (inactive)
CC(=O)Nc1ccccc1	> 92 µM (inactive)
Cc1cc(C)nc(NS(=O)(=O)c2ccc(N)cc2)n1	> 92 µM (inactive)
CCCCCCCC(=O)OCC(COC(=O)CCCCCCC)OC(=O)CCCCCCC	> 92 µM (inactive)
CCCCCC(N)=O	> 92 µM (inactive)
CCN(CC)C(=O)c1cccc(C)c1	> 92 µM (inactive)
CC(=O)Nc1cccc(O)c1	> 92 µM (inactive)
Nc1ccc(S(=O)(=O)c2ccc(N)cc2)cc1	> 92 µM (inactive)
O=C1c2cccc(O)c2C(=O)c2c(O)cccc21	> 92 µM (inactive)
CC1CC(OC(=O)c2ccccc2O)CC(C)(C)C1 (configuration not stated)	> 92 µM (inactive)
COc1ccc(O)cc1	> 92 µM (inactive)
FC(F)(F)C(Cl)Br (configuration not stated)	> 92 µM (inactive)
Cc1cc(=O)[nH]c(=S)[nH]1	> 92 µM (inactive)
Cc1c(N(C)C)c(=O)n(-c2ccccc2)n1C	> 92 µM (inactive)
O=C(c1ccccc1)C(O)c1ccccc1 (configuration not stated)	> 92 µM (inactive)
O=C(O)CCCCC1CCSS1 (configuration not stated)	> 92 µM (inactive)
CC(=O)Nc1ccc(C(=O)O)cc1	> 92 µM (inactive)
